# proKLK7 act: proKLK7 zymogen activators, primary screen, biochemical, fluorescence intensity | AID 652039, 2013 | purified proKLK7, EDANS-DABCYL substrate fluorescence; 100% is mature enzyme control, 0% vehicle | hit rate 0.9% among 370,000 | Kallikrein-7 (Homo sapiens), P49862 | activation, % at 7 µM;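 active = activation above the mean of all tested compounds plus 3 SD, computed per campaign excluding outliers beyond control limits, cut at about 13% in these data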
# rCAG binder-1: binders of r(CAG) RNA repeats, primary screen, biochemical, fluorescence | r(CAG) RNA repeat, TO-PRO-1 dye displacement fluorescence | inhibition, % at 3 µM | hit rate 1.3% among 370,000;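 active = inhibition above the plate cutoff, the mean of all test compounds on that plate plus 3 SD, cut at about 35% in these data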;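 note: higher means more dye released from RNA so lower well fluorescence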
# ADAM17 inh: ADAM17 inhibitors, primary screen, biochemical, QFRET. AID 720648, 2013. hit rate 0.83% among 370,000. recombinant ADAM17, EDANS/DABCYL FRET peptide cleavage. inhibition, % at 6.95 µM;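 active = inhibition above the mean of compounds lying between control limits plus 3 SD, set per campaign, cut at about 8.5% in these data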
# Target sequence (P78536 215-824 limits assumed): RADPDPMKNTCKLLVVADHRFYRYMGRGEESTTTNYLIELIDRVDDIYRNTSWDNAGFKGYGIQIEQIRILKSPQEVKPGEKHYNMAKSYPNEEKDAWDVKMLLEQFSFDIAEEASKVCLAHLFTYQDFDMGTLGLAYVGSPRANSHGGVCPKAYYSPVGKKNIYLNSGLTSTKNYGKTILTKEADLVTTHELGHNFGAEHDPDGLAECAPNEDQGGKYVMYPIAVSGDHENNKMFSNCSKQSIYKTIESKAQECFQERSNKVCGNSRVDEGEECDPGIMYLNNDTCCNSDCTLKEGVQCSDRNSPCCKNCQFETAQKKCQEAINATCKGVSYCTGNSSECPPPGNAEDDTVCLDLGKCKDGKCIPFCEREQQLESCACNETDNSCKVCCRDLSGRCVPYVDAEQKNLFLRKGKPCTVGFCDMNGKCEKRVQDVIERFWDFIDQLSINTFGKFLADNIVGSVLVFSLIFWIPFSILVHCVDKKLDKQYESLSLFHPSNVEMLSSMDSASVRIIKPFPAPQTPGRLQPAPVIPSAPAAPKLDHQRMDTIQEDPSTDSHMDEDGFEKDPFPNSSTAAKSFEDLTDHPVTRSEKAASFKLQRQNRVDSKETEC
# DSG3 Ab inh: inhibitors of pemphigus antibody binding to DSG3, primary screen, biochemical, bead-based, flow cytometry, scFv-GFP. hit rate 0.48% among 310,000. Desmoglein-3 (Homo sapiens), P32926. DSG3-coupled beads, scFv-anti-DSG3-GFP binding; active compounds read low. binding (percent of control), % at 10 µM;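 active = binding more than 3 SD below its plate's average and above zero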;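 note: hits lower antibody fragment binding to DSG3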
# ADAM10 inh: human ADAM10 inhibitors, primary screen, biochemical, QFRET, HTS; inhibition, % at 7 µM; hit rate 0.62% among 370,000; recombinant ADAM10, EDANS/DABCYL FRET peptide cleavage, 3 h; Disintegrin and metalloproteinase domain-containing protein 10 (Homo sapiens), O14672;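 active = inhibition above a per-campaign cutoff equal to the mean of compounds falling between control-based bounds plus 3 SD, cut at about 20% in these data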
# MPTP block: mitochondrial permeability transition pore inhibitors, primary screen, biochemical, isolated mouse mitochondria, absorbance; hit rate 1.4% among 360,000; inhibition, % at 10 µM; Ca2+ swelling absorbance, 30 min;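 active = inhibition of 50% or more, scaled per plate between neutral and stimulator controls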
# rCAG bind conf: small molecules binding CAG repeat RNA – biochemical, fluorescence, confirmation; shares compounds with rCAG binder-1; r(CAG) RNA repeat, TO-PRO-1 dye displacement fluorescence; inhibition, % at 3 µM; hit rate 70% among 4,300; AID 652065, 2013;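 active = inhibition above a per-plate cutoff, the mean inhibition of sample wells plus 3 SD, cut at about 35% in these data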;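 note: loss of TO-PRO-1 fluorescence as compound displaces dye from 1x1 AA loop RNA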
# DNA CAG counter: displacement of TO-PRO-1 from CAG DNA duplex, counter-screen for rCAG RNA repeat binder project, biochemical, fluorescence, TO-PRO-1 dye, d(CAG) DNA oligo. d(CAG) DNA oligo TO-PRO-1 dye displacement. inhibition, % at 3 µM. hit rate 94% among 4,300. AID 652068, 2013. shares compounds with rCAG binder-1;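 active = inhibition above its plate's cutoff, the mean test-well inhibition plus 3 SD, cut at about 4.8% in these data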;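 note: hits displace the dye from DNA and so lower well fluorescence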
# DNA CAG DR: inhibitors of DNA CAG/GTC TO-PRO-1 complex, dose response, counter-screen for rCAG RNA repeat binder project, biochemical, fluorescence, TO-PRO-1 dye; shares compounds with rCAG binder-1; DNA CAG/GTC duplex TO-PRO-1 dye displacement fluorescence; IC50, µM; hit rate 20% among 250; in the data active = IC50 below about 10 µM
# dCAG DNA bind: TO-PRO-1 dye complex inhibitors on d(CAG) DNA, dose response, counter-screen, biochemical, fluorescence, late stage. hit rate 80% among 30. shares compounds with rCAG binder-1. IC50, µM. d(CAG) DNA duplex TO-PRO-1 dye displacement
# rCAG binder-2: molecules binding r(CAG) RNA repeats, late stage dose response, late-stage follow-up, biochemical, fluorescence, dose response, powder samples; hit rate 100% among 30; IC50, µM; AID 720651, 2013; r(CAG) RNA TO-PRO-1 dye displacement; shares compounds with rCAG binder-1
# A number is an active result; . = inactive; / = no result given. Compounds with a hit are over-represented: about 4.7% of the library has one in this group of screens. Unless noted, the rule behind the calls is not given here.
SMILES,proKLK7 act,rCAG binder-1,ADAM17 inh,DSG3 Ab inh,ADAM10 inh,MPTP block,rCAG bind conf,DNA CAG counter,others
O=C(O)c1cccc(S(=O)(=O)N(Cc2ccccc2)c2ccccc2Cl)c1,.,.,.,.,.,.,/,/,
Cc1noc(NS(=O)(=O)c2ccc(NC(=O)C(F)(F)F)cc2)c1C,.,.,.,.,.,.,/,/,
CCC(CO)Oc1cc(NCc2ccccc2Cl)c2ncn(C(C)C)c2c1 (centres undefined),.,.,.,.,.,.,/,/,
Oc1ccc(-c2csc(Nc3cccc4ccccc34)n2)cc1O,.,54,.,.,.,.,55,34,
O=C1c2c(-c3ccc(Br)cc3)noc2CCN1Cc1cn(C2CCCC2)nn1,.,.,.,/,.,.,/,/,
O=C(CN1C(=O)S/C(=C\c2cccs2)C1=O)Nc1ccc(C(=O)O)c(O)c1,.,67,.,.,.,.,40,10,
CCOc1cccc(NC(=O)/C(C#N)=C\c2cn(CC(=O)O)c3ccccc23)c1,.,57,.,.,.,.,56,18,
COc1ccc(C2CC(=O)C(c3ccc(F)cc3)=CN2Cc2ccccc2)cc1 (centres undefined),.,.,.,/,.,/,/,/,
C/C(C/C(C)=C1/SC(=S)NC1=O)=C1\SC(=S)NC1=O,.,66,.,.,.,.,50,16,
CC(C)S(=O)(=O)C1=NSC2=NC(=O)/C(=C\c3ccc(-c4cccc(C(=O)O)c4)o3)C(=N)N21,.,72,.,.,.,.,74,29,DNA CAG DR=.;dCAG DNA bind=1.3;rCAG binder-2=0.33
COC(=O)C(Cc1ccccc1)NC(=O)CNC(=O)c1sc2ccccc2c1Cl (centres undefined),.,.,.,.,.,.,/,/,
O=C(Nc1ccc(S(=O)(=O)O)cc1)c1ccc2c(c1)S(=O)(=O)c1ccccc1C2=O,.,40,.,.,.,.,.,.,
CC(=O)Nc1ccc(N=Cc2c(O)c(C(=O)Nc3ccccc3)cc3ccccc23)cc1,.,.,.,/,.,/,/,/,
Cc1ccc(-n2c(C)cc(/C=C3/C(=N)N4C(c5ccccc5)=CSC4=NC3=O)c2C)cc1,.,.,.,/,.,.,/,/,
COc1ccc(O)c(C(=O)c2cnc3nc4ccccc4n3c2)c1,.,40,.,.,.,.,.,6.5,
CCOC(=O)c1ccccc1NC(=O)c1ccc2c(SCC(=O)O)c3c(nc2c1)CCCC3,.,46,.,.,.,.,74,30,DNA CAG DR=7.1;dCAG DNA bind=5.5;rCAG binder-2=3
O=C(Nc1cccnc1Cl)c1ccc2c(Cl)c3c(nc2c1)CCC3,.,.,.,.,.,.,/,/,
O=C(O)c1cccc(S(=O)(=O)N(Cc2ccccc2)c2cccc(C(F)(F)F)c2)c1,.,53,.,.,.,.,53,12,DNA CAG DR=.
Cc1cc2c(cc1C)CSC(c1ccccc1O)SC2,.,.,.,.,.,.,/,/,
CCN(CCOC(=O)Nc1ccc(Cl)cc1)C(=O)Nc1ccc(Cl)cc1,.,.,.,/,.,/,/,/,
O=S(=O)(N/N=C\c1cn(-c2ccccc2)nc1-c1ccccc1)c1ccccc1,.,35,.,.,.,.,44,13,
O=C(/C=C/c1ccco1)NC(=S)Nc1nc(-c2ccc3ccccc3c2)cs1,.,40,.,.,.,.,.,14,
CCNc1ccc(Br)cc(C(=O)/C=C/c2ccc(Cl)cc2Cl)c1=O,.,45,.,.,.,.,48,21,
Nc1nc(-c2ccccc2)c(N=Nc2cccc3ccccc23)s1,.,35,.,.,.,.,.,18,
CCc1cc(-c2n[nH]c(C)c2-c2nc3ccccc3n2C)c(O)cc1O,.,.,.,.,.,.,/,/,
SMILES,proKLK7 act,rCAG binder-1,ADAM17 inh,DSG3 Ab inh,ADAM10 inh,MPTP block,rCAG bind conf,DNA CAG counter,others
COc1ccc(C=O)cc1CSc1ccccn1,.,.,.,.,.,.,/,/,
CNc1ccc(Br)cc(C(=O)/C=C/c2cc(OC)ccc2OC)c1=O,.,43,.,.,.,.,38,16,
Cc1cc(C(=O)N/N=C/c2cc(Cl)cc([N+](=O)[O-])c2O)c2ccccc2n1,.,56,.,.,.,.,53,16,
O=C(COC(=O)c1ccc(NS(=O)(=O)c2cccs2)cc1O)Nc1nc2ccccc2s1,.,73,.,.,.,.,64,29,
COc1ccc(Cl)cc1-n1c(=S)sc2c(=O)[nH]c(SCC(=O)NCC3CCCO3)nc21 (centres undefined),.,41,.,.,.,.,.,6.6,
COC(=O)[C@]12CCCCC=C1N(Cc1ccccc1)C(=O)[C@H](CC(=O)NCCCCc1ccccc1)C2,.,.,.,/,.,.,/,/,
Cn1c2ccccc2c(=O)c2c(=O)n(Cc3cccc4ccccc34)cnc21,.,.,.,/,.,/,/,/,
COc1ccc2c(c1)CO[C@]21O[C@H](CCO)C[C@H](O)[C@H]1O,.,.,.,/,.,.,/,/,
COc1ccc(Cc2nnc(NS(=O)(=O)c3ccc([N+](=O)[O-])cc3)s2)cc1,.,44,.,.,.,.,49,17,

# Compound activity as filed in PubChem.
